In PubChem BioAssay (NCATS):
Records with an inconclusive call do not appear. Active and inactive are the calls of the source. Calls follow the shape of the dose curve; as a rule, active = well fitted curve in either direction with a large enough effect (not every such curve was filed as active); inconclusive = small, poorly fitted or top-dose-only effect, or another doubt; inactive = flat fitted curve, though single readings scatter. Residues, ends and D or L forms follow the SMILES beside them.

test: NFAT Signaling Pathway (AID 444); conditions: Jurkat NFAT-bla M1, carbachol, beta-lactamase ratio, 5 h; at 7.69 µM (top of the series) unless noted;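 also: carbachol stimulus at about its EC50 of 1 µM final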
Outline: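 Jurkat cells carrying an NFAT-driven β-lactamase reporter and co-transfected muscarinic M1 receptor were treated with compound plus carbachol (1 uM final, an EC50 level) for 5 h at 37 °C. CCF4 loading followed for 1 h at RT; 460/530 nm ratio gave %activity.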
% is scaled to controls: 0 for no effect and ±100 for the full control effect.

| Compound | activity change, negative = inhibition |
| --- | --- |
| C[C@@H](N1CCOCC1)[C@@](O)(c1ccccc1)c1ccccn1 | 12.6% (inactive) |
| O=C(O)c1ccccc1C1c2ccccc2Oc2ccccc21 | 4.13% (inactive) |
| C[C@@H](CS(=O)(=O)Cc1ccccc1)C(N)=O | 5.68% (inactive) |
| Nc1cccc2cc(S(=O)(=O)Nc3ccc(C(=O)O)cc3)ccc12 | 12.7% (inactive) |
| Nc1c(OCC(=O)O)ccc2cc(S(=O)(=O)O)ccc12 | -3.75% (inactive) |
| O=C(O)c1nn(-c2ccc(Cl)cc2)c2c1C(=O)c1ccccc1C2=O | -17.6% (inactive) |
| CN1CCCN(C)C1c1cc([N+](=O)[O-])ccc1O | -23.2% (inactive) |
| Cc1cc(Cl)ccc1OCC(=O)Nc1nc(N)nc(N)n1 | 1.27% (inactive) |
| CC(=O)N[C@H](Cc1ccc(O)cc1)C(=O)O | -3.29% (inactive) |
| O=C(O)c1ccccc1C(=O)Nc1cc2c(cc1Br)-c1ccccc1C2=O | 10.3% (inactive) |
| [O-][N+]1(CC[N+]2([O-])CCCCC2)CCCCC1 | 2.18% (inactive) |
| COc1ccc([C@H](O)c2ccccn2)cc1 | 2.24% (inactive) |
| O=c1[nH]cc(CS(=O)(=O)Cc2c[nH]c(=O)[nH]c2=O)c(=O)[nH]1 | 1.47% (inactive) |
| O=C(O)c1ccc(Nc2ccnc3cc(Cl)ccc23)cc1O | 11.5% (inactive) |
| N#CC(CC(=O)O)=C(c1ccccc1)c1ccccc1 | -1.1% (inactive) |
| N[C@H]1[C@@H](C(=O)O)[C@H]2C=C[C@H]1C2 | 24.6% (inactive) |
| N[C@H](CO)C(=O)NCC(=O)O (HELM PEPTIDE1{[dS].G}$$$$V2.0) | 13.2% (inactive) |
| COC(=O)CCCC(=O)O | -3.39% (inactive) |
| N#C[C@H]1CN[C@H](N)N[C@@H]1N | 6.86% (inactive) |
| NC(N)=N/N=C\c1ccc(O)c(C(=O)O)c1 | 14.8% (inactive) |

| Compound | activity change, negative = inhibition |
| --- | --- |
| O=C(O)CNCCc1ccccc1 | -3.02% (inactive) |
| Oc1ccc(Cl)cc1C=Nc1cnc2ccccc2c1 | 10.1% (inactive) |
| O=C1C2[C@@H](c3ccccc3)N[C@@H](c3ccccc3)C1[C@H](c1ccccc1)N[C@H]2c1ccccc1 | 3.11% (inactive) |
| O=CN1CCN(C[C@H](O)CN2CCCCC2)CC1 | -4.36% (inactive) |
| CC(=O)O[C@H]1CC[C@@]2(C)[C@@H](CC[C@H]3[C@H]2CC(=O)[C@@]2(C)[C@@H]3C[C@H]3CC(C)=CC(=O)[C@H]32)C1 | 22% (inactive) |
| Nc1nccc(Nc2ccc(S(N)(=O)=O)cc2)n1 | -13.6% (inactive) |
| COc1ccc(/C=N\NC(=O)O)cc1 | 19.9% (inactive) |
| Cc1ccc(N2CCN(CCC(=O)O)CC2)cc1 | 2.05% (inactive) |
| O=C(O)[C@@H]1[C@@H](C(=O)NCc2ccccn2)[C@@H]2C=C[C@@H]1O2 | -3.89% (inactive) |
| O=C(O)c1ccc(C(=O)c2ccccc2)c(C(=O)O)c1 | 2.06% (inactive) |
| O=C1[C@@H]2[C@@H]3C=C[C@H]([C@@H]2C(=O)N1CN1CCSCC1)[C@@H]1[C@@H]2C(=O)N(CN4CCSCC4)C(=O)[C@@H]2[C@H]31 | 5.4% (inactive) |
| O=C(NCc1cccnc1)[C@@H]1[C@@H](C(=O)O)[C@H]2CC[C@@H]1O2 | 4.54% (inactive) |
| CC(=O)[C@@H](C)CCO[C@@]1(C)OCC[C@@H]1C | 6.23% (inactive) |
| O=C(O)[C@@H](Cc1c[nH]c2ccccc12)C(=O)NO | 4.43% (inactive) |
| CCCCn1cnc2c(SC)ncnc21 | 5.83% (inactive) |
| Cc1cc2ccc(OC(=O)c3ccc(N=C(N)N)cc3)cc2oc1=O | -22.4% (inactive) |
| O=C(O)CSc1cc(-c2ccccc2)nc2ccccc12 | 10.2% (inactive) |
| O=C(O)c1ccccc1CN1CCC[C@@H](C(=O)O)C1 | 12.7% (inactive) |
| NS(=O)(=O)c1ccc(NCc2cnc3ccccc3n2)cc1 | 6.06% (inactive) |
